Results filed as inconclusive are left out. Active and inactive are the calls of the source. Calls come from the whole dose curve; as a rule, active = well fitted cell-killing curve with a large enough effect; inconclusive = small, poorly fitted or top-dose-only effect, or effect the other way; inactive = no such curve, though single readings can be large or run the other way.
Potency is the fitted concentration of half-maximal effect.

A short description of this test: Viability qHTS for spleen associated tyrosine kinase inhibitor (SYKi) drug resistant MV4-11 cells (AID 1963824). Note: nearly all actives have a fitted effect of over 35% in size. The following applies: SYKi-resistant MV4-11 viability, CellTiter-Glo, 72 h; series mostly up to 45 µM. An outline of the steps: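 CellTiter-Glo luminescence, read 10 min after reagent addition, reports viability after a 72 hr compound exposure. Cells are an MV4-11 line made resistant to SYK inhibition, seeded at 500 per well onto compound-containing plates.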
In the case of `C=C1C(OC2OCC(O)C(O)C2O)CC2C(C)(C)C(O)CCC2(C)C1CC/C(C)=C\CO` (stereo not given), the Potency was 7.09 µM (active). Consider `CCCn1cc2c(nc(NC(=O)Nc3ccc(OC)cc3)n3nc(-c4ccco4)nc23)n1`, for which the Potency result is “inactive”. For the molecule `COc1cc(/C=C/C(=O)OC2[C@H](O)CC(O)(C(=O)O)C[C@H]2O)ccc1O` (stereo not given in full), the Potency entry was “inactive”.

In the case of `CNc1cc(OC)c(C(=O)N[C@@H]2CCN(Cc3ccccc3)[C@@H]2C)cc1Cl`, the Potency is 14.6 µM (active). The same measure for `O=C(Cc1c(F)cccc1F)Nc1cc(OCc2ccc(Cl)cc2)ccn1`: 14.6 µM (active).

Source of the values: PubChem BioAssay (NCATS).
